Assay [1] concerns the target Estrogen receptor (Homo sapiens) (UniProt P03372). Kind of assay: CCTE_Deisenroth_AIME_384WELL_LUC_Inactive: CCTE's 384-well Estrogen Receptor Transactivation Assay without AIME metabolic competence (ERTA luciferase; metabolism negative), Deisenroth Lab (AID 2284038; active = hit-call score of the fitted dose curve at least 0.9, where 1 is the maximum;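 note: VM7Luc4E2 breast cells given medium preincubated 2 h with S9-free microspheres; hits raise estrogen receptor luciferase signal so potencies reflect agonists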). In a few lines: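 Metabolism-negative mode: chemicals (10-point, 0.002–200 uM) held 2 h with alginate-water microspheres, then conditioned medium applied to VM7Luc4E2 cells for 24 h. Luciferase induction referenced to 17beta-estradiol.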

In another assay the test system is DIO2 (gene 1734). Kind of assay: CCTE_GLTED_hDIO2: CCTE's human Deiodinase 2 (DIO2) Inhibition Assay, Great Lakes Toxicology and Ecology Division (GLTED) Lab (AID 2284050; active = hit-call score of the fitted dose curve at least 0.9, where 1 is the maximum). In a few lines: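 Cell-free human DIO2 incubated 3 h with chemical; liberated iodide quantified by Sandell-Kolthoff absorbance. Triplicate plates; loss of signal fitted vs DMSO.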
Another assay has as its system DIO3 (gene 1735). Kind of assay: CCTE_GLTED_hDIO3: CCTE's human Deiodinase 3 (DIO3) Inhibition Assay, Great Lakes Toxicology and Ecology Division (GLTED) Lab (AID 2284055; active = hit-call score of the fitted dose curve at least 0.9, where 1 is the maximum;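 note: potency is for inhibition seen as loss of released iodide signal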). In a few lines:
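Human DIO3 from an adenovirus expression system is incubated 3 h with test chemical. Released iodide is quantified by Sandell-Kolthoff absorbance, in triplicate plates. Loss of signal is fitted relative to DMSO.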

Assay [2] in a line: CCTE_Shafer_MEA_acute_AB: CCTE's Alamar Blue Assay for Cytotoxicity in the Neural Acute Assay, Shafer Lab (AID 2284069; active = hit-call score of the fitted dose curve at least 0.9, where 1 is the maximum;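 note: active compounds lower the viability signal compared with DMSO wells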). In a few lines:
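Primary rat cortical neurons on MEA plates, exposed acutely after baseline recording on day 13 or 15 post-plating. Viability by CellTiter Blue resazurin reduction (1:6 reagent dilution), fluorescence 544/590 nm; loss of signal versus DMSO.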
On the technique in general: The colour change of resazurin is a common sign of viable cells or microbes.

Assay [3] can be described thus: CCTE_Shafer_MEA_dev_active_electrodes_number: CCTE's Neural Network Formation Assay for Number of Active Electrodes, Shafer Lab (AID 2284040; active = hit-call score of the fitted dose curve at least 0.9, where 1 is the maximum;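 for AC50: potency for loss of active electrodes versus DMSO so lower counts are hits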). The method, boiled down: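 Primary rat cortical neurons on 16-electrode MEA wells, exposed from day 0 through day 12 with compound renewed at DIV 5 and 9 feeds. Active electrodes (mean firing ≥5 spikes/min) counted at DIV 5, 7, 9, 12; trapezoidal AUC across days, loss-of-signal versus DMSO.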

Assay [4] can be described thus: CCTE_Shafer_MEA_dev_burst_rate: CCTE's Neural Network Formation Assay for Burst Rate, Shafer Lab (AID 2284042). In a few lines:
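Primary rat cortical neurons on PEI-coated 48-well MEA plates (laminin added with cells at plating) (16 electrodes/well), exposed from plating to day 12, dosing renewed at DIV 5 and 9. Burst rate averaged over active electrodes, recorded DIV 5, 7, 9, 12, summarized as AUC; loss versus DMSO.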

Assay [5] in a line: CCTE_Shafer_MEA_dev_bursting_electrodes_number: CCTE's Neural Network Formation Assay for Number of Bursting Electrodes, Shafer Lab (AID 2284043; active = hit-call score of the fitted dose curve at least 0.9, where 1 is the maximum;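 for AC50: potency is for loss of bursting electrodes relative to DMSO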). In a few lines: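 Primary rat cortical neurons were cultured on PEI-coated 48-well MEA plates (16 electrodes/well) and exposed from plating through day 12, with compound renewed at feeds on DIV 5 and 9. Electrodes bursting ≥1 per 2 min were counted on DIV 5, 7, 9, 12; trapezoidal AUC taken.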

The nature of assay [6]: CCTE_Shafer_MEA_dev_per_burst_interspike_interval: CCTE's Neural Network Formation Assay for Burst Interspike Interval, Shafer Lab (AID 2284044).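 For AC50: potency for a decrease of within-burst interspike interval below DMSO level.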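 Note: mean spike spacing inside bursts as AUC over recordings on days 5 7 9 12.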 In a few lines: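 Rat cortical primary cultures, 16 electrodes/well; compound from plating, renewed with full media change DIV 5 and 9. Spikes via adaptive detector; per-burst ISI well-mean over active bursting electrodes; AUC of DIV 5/7/9/12 recordings; loss-direction fit vs DMSO.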

The nature of assay [7]: CCTE_Shafer_MEA_dev_burst_duration_mean: CCTE's Neural Network Formation Assay for Mean Burst Duration, Shafer Lab (AID 2284045). In a few lines:
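Primary rat cortical neurons on PEI-coated 16-electrode MEA wells, exposed from plating through day 12 with compound renewed at DIV 5 and 9; spontaneous activity recorded days 5, 7, 9, 12. Well-mean burst duration collapsed as trapezoidal AUC, fitted for loss versus DMSO.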

Assay [8] is described as follows: CCTE_Shafer_MEA_dev_interburst_interval_mean: CCTE's Neural Network Formation Assay for Mean Interburst Interval, Shafer Lab (AID 2284046).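 Note: well-mean interburst interval of bursting electrodes as AUC over four recording days; curve fitted for decrease in interburst interval relative to DMSO.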 The method, boiled down:
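Recordings on days 5, 7, 9 and 12 give well-mean interburst interval across actively bursting electrodes, summarized as area under the curve. Cultures: rat cortical neurons, continuous exposure from day 0, compound renewed at feeds; decrease analyzed versus DMSO.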

Assay [9] is described as follows: CCTE_Shafer_MEA_dev_inter_network_spike_interval_mean: CCTE's Neural Network Formation Assay for Mean Inter-network Spike Interval, Shafer Lab (AID 2284047). In a few lines:
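Primary rat cortical neurons on 16-electrode MEA wells, exposed from plating day 0 through DIV 12, compound renewed at DIV 5 and 9 media changes. Mean interval between network-spike peaks recorded DIV 5, 7, 9, 12; collapsed as trapezoidal AUC, fitted downward versus DMSO.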

Assay [10] can be described thus: CCTE_Shafer_MEA_dev_network_spike_number: CCTE's Neural Network Formation Assay for Number of Network Spikes, Shafer Lab (AID 2284048).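 For AC50: fit as a loss of signal meaning fewer network spikes than DMSO.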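 Note: synchronized bursts across electrodes counted on days 5 7 9 12 and integrated as AUC.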 The method, boiled down: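 Primary rat cortical neurons were seeded at 1.5 x 10^5 cells/well on PEI-coated 16-electrode MEA wells with laminin, exposed from plating day 0, compound renewed at DIV 5 and 9. Network spikes were recorded on days 5, 7, 9, 12 and summarized as trapezoidal AUC versus DMSO.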

A short description of assay [11]: CCTE_Shafer_MEA_dev_network_spike_peak: CCTE's Neural Network Formation Assay for Mean Number of Electrodes in Network Spike, Shafer Lab (AID 2284049).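 For AC50: fitted for loss of signal meaning fewer electrodes in network spikes than DMSO.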 In a few lines:
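Continuous 12-day exposure of rat cortical cultures, starting at plating, on MEA plates. Endpoint: electrodes participating in network-spike peaks, AUC across DIV 5–12, DMSO as negative control.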

The nature of assay [12]: CCTE_Shafer_MEA_dev_network_spike_duration_std: CCTE's Neural Network Formation Assay for Standard Deviation of Network Spike Duration, Shafer Lab (AID 2284052).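 Note: area under curve of spike duration SD across recording days 5 to 12; hits are decreases in network spike duration SD versus DMSO vehicle.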 The method, boiled down:
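Primary rat cortical neurons on PEI-coated 16-electrode MEA wells, exposed from plating day 0 through day 12 with compound renewed at DIV 5 and 9. Network spike duration SD recorded on days 5, 7, 9, 12, collapsed as trapezoidal AUC; loss-of-signal fit versus DMSO.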

Assay [13] is described as follows: CCTE_Shafer_MEA_dev_per_network_spike_spike_number_mean: CCTE's Neural Network Formation Assay for Mean Number of Spikes in a Network Spike, Shafer Lab (AID 2284053).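 For AC50: fitted as decrease in spikes per network spike relative to DMSO.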 In a few lines: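 Primary rat cortical neurons on 48-well, 16-electrode MEA plates were exposed from plating to DIV 12, with dosing renewed on DIV 5 and 9. Spikes per network spike (0.05 s peak window) were recorded on DIV 5, 7, 9 and 12 and collapsed as trapezoidal AUC versus DMSO.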

The nature of assay [14]: CCTE_Shafer_MEA_dev_per_network_spike_spike_percent: CCTE's Neural Network Formation Assay for Percent of Spikes in a Network Spike, Shafer Lab (AID 2284054). In a few lines: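 Primary rat cortical neurons on 16-electrode MEA wells (PEI-coated, laminin at plating), exposed from day 0 with renewal at DIV 5 and 9; spikes within 0.05 s of network-spike peaks over total spikes, AUC across days 5, 7, 9, 12.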

The nature of assay [15]: UKN5_HCS_SBAD2_cell_viability: Viability Assessment in the University of Konstanz (UKN) Leist Lab Neurite Outgrowth Assay in human iPSC-derived immature Dorsal Root Ganglia Neurons (UKN5) (AID 2284056). In a few lines: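 iPSC-derived immature peripheral neurons (SBAD2) seeded on Matrigel with CHIR99021, SU5402 and DAPT, dosed 1 h later for 24 h. Viability from Hoechst H-33342 and calcein-AM live staining, high-content imaging; bidirectional fit versus DMSO.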

Assay [16] can be described thus: CCTE_Shafer_MEA_dev_LDH: CCTE's Lactate Dehydrogenase Assay for Cytotoxicity in the Neural Network Formation Assay, Shafer Lab (AID 2284068; active = hit-call score of the fitted dose curve at least 0.9, where 1 is the maximum;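 note: exposure for twelve days from plating with re-dosing on DIV 5 and 9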). The method, boiled down:
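Primary rat cortical neurons were plated on PEI/laminin MEA plates and exposed from day 0 for twelve days, with compound renewed at DIV 5 and 9. Cytotoxicity was determined by spectrophotometric LDH assay relative to DMSO.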

A short description of assay [17]: UKN5_HCS_SBAD2_neurite_outgrowth: University of Konstanz (UKN) Leist Lab Neurite Outgrowth Assay in human iPSC-derived immature Dorsal Root Ganglia Neurons (UKN5) (AID 2284070). Conditions: actives raise or lower the signal. The method, boiled down:
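SBAD2 iPSC-derived immature peripheral neurons on Matrigel, 100.000 cells/cm2, medium with CHIR99021 (1.5 uM), SU5402 (5 uM), DAPT (5 uM); compound added 1 h post-seeding for 24 h. Calcein-AM neurite area by high-content imaging; Hoechst H-33342 viability; bidirectional fit vs DMSO.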

Assay [18] can be described thus: CCTE_Shafer_MEA_dev_AB: CCTE's Alamar Blue Assay for Cytotoxicity in the Neural Network Formation Assay, Shafer Lab (AID 2284083; active = hit-call score of the fitted dose curve at least 0.9, where 1 is the maximum;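 note: twelve days of exposure from plating with re-dosing on DIV 5 and 9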). In a few lines: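 Primary rat cortical neurons on PEI-coated 48-well MEA plates, 1.5 x 10^5 cells/well in laminin drop; compound exposure from day 0 of plating for twelve days, renewed at medium changes on DIV 5 and 9. Viability read as resazurin reduction by fluorescence, relative to DMSO.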

Several values for one entry are separate records, joined by “and”; a condition that tells them apart may be missing. Equal entries are not always repeated. Results filed as inconclusive are left out. Some structures have more than one record in an assay (separate samples or runs), and their calls can disagree. Activity calls are given as the source filed them. Rule for the calls, unless noted: active = hit-call score of the fitted dose curve at least 0.9, where 1 is the maximum; inactive = score below 0.9.

Chain of Estrogen receptor (Homo sapiens) (P03372 whole entry, looked up): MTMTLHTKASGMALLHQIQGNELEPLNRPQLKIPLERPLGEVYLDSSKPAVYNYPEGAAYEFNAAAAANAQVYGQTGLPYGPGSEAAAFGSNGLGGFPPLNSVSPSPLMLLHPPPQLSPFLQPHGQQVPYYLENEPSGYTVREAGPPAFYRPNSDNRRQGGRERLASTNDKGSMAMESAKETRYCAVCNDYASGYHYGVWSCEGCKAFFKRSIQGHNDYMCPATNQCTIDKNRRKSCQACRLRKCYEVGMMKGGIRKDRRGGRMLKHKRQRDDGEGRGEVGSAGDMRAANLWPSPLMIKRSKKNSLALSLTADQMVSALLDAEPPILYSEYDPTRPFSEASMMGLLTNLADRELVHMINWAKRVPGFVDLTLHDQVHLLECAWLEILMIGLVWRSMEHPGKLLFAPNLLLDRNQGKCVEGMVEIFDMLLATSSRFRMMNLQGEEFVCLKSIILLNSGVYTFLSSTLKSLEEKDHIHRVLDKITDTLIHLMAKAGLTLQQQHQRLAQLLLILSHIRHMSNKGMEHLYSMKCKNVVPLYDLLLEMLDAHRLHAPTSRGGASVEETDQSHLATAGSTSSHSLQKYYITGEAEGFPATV

Usually AC50 stands for the concentration giving half of the maximal activity seen. Consider `CC=C1CC2C=CC1C2` (stereo not drawn), for which the molecule was classed as inactive in [1]. The AC50 in the assay on DIO2 (gene 1734) was 100 µM (active); with DIO3 (gene 1735), 47.9 µM (active).

Consider `O=C(c1ccc(O)cc1)c1ccc(O)cc1O`, for which the result in assay [2] was inactive.

In the case of `CC(C)C1=CC2=CC[C@@H]3[C@](C)(CCC[C@@]3(C)C(=O)O)[C@H]2CC1`, the half-maximal activity concentration (AC50) with DIO2 (gene 1734) was 100 µM (active); in the assay on DIO3 (gene 1735), 79.8 µM (active).

Turning to `CC/C=C\C/C=C\C/C=C\CCCCCCCC(=O)O`, the half-maximal activity concentration (AC50) was 21.2 µM (active) with DIO2 (gene 1734) and 13.1 µM (active) with DIO3 (gene 1735).

Take `CCCCCCCC/C=C\CCCCCCCC(=O)O`: the half-maximal activity concentration (AC50) was 79.4 µM (active) with DIO2 (gene 1734) and 29.8 µM (active) with DIO3 (gene 1735).

Consider `Nc1ncn([C@@H]2O[C@H](CO)[C@@H](O)[C@H]2O)c(=O)n1`, for which the AC50 in assay [3] was 2.13 µM (active); in assay [5] it was 1.34 µM (active); in assay [6], 2.4 µM (active); in [10], 2.26 µM (active); in assay [11] it was 4.18 µM (active); in assay [13], 2.56 µM (active). Further, the AC50 in assay [14] was 4.31 µM (active); in [16], 5.16 µM (active); in assay [17], 10 µM (active); in [18], 5 nM (active) and 15 µM (active). Also, the call in [3], in assay [4], in assay [5], in assay [6], in assay [7] and in [8] was inactive. Moreover, the result in [9], in assay [10], in assay [11], in assay [12], in [13] and in assay [14] was inactive. The result in assay [15] and in assay [16] was inactive.

As for `COC(F)(F)C(F)(C(F)(F)F)C(F)(F)F`, the result in assay [3], in [4], in assay [5], in assay [6], in assay [7] and in [8] was inactive. The call in assay [9], in assay [10], in assay [11], in [12], in assay [13] and in [14] was inactive.

Turning to `CCN(CCC#N)c1ccc(N=Nc2c(Cl)cc([N+](=O)[O-])cc2Cl)cc1`, the molecule was called inactive (in assay [1]; in the assay on DIO2 (gene 1734)). The AC50 with DIO3 (gene 1735) is 63.7 µM (active).

With `CC1(C)S[C@@H]2[C@H](NC(=O)COc3ccccc3)C(=O)N2[C@H]1C(=O)O`, the molecule was called inactive in assay [3], in [4], in [5], in [6], in [7] and in assay [8]. Moreover, the molecule was classed as inactive in [9], in assay [10], in [11], in assay [12], in assay [13] and in assay [14].

As for `Cc1ccc(N/N=c2\c(=O)cc/c(=N/Nc3ccc(S(=O)(=O)O)cc3)c2=O)c(C)c1`, in the assay with DIO2 (gene 1734), the molecule was called inactive. Besides, the AC50 in the assay with DIO3 (gene 1735) is 114 µM (active).
